This is an account of results in ChEMBL document CHEMBL2218924, “A broad activity screen in support of a chemogenomic map for kinase signalling research and drug discovery” (Biochem J, 2013).

Experiment [1] addresses Vascular endothelial growth factor receptor 3 (Homo sapiens) (UniProt P35916). The conditions noted are these: at 10 µM.
Experiment [2] deals with Macrophage colony-stimulating factor 1 receptor (Homo sapiens) (UniProt P07333). The conditions noted are these: at 10 µM.
The target in experiment [3] is Tyrosine-protein kinase Fyn (Homo sapiens) (UniProt P06241). The following applies: at 1 µM.
Chain of Tyrosine-protein kinase Fyn (Homo sapiens) (P06241 2-537 limits assumed): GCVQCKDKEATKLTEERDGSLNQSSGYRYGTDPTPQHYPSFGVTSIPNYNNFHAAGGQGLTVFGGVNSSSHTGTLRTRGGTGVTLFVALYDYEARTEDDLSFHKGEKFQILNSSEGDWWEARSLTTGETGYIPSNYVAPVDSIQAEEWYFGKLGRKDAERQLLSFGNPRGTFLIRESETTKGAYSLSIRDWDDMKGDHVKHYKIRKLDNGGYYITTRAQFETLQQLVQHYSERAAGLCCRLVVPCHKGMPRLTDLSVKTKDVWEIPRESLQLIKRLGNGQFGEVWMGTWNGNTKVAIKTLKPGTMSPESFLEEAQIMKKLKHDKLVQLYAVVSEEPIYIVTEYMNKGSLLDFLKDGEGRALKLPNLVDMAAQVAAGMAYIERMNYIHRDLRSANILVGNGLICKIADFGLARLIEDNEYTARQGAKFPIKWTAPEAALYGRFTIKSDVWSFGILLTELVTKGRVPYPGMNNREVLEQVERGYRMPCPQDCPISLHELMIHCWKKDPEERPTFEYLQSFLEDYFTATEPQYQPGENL
The target is the same in experiment [4]. The following applies: at 10 µM.
Experiment [5] has as its target T1, Mitogen-activated protein kinase kinase kinase kinase 2 (Homo sapiens) (UniProt Q12851).
T1 sequence (whole entry): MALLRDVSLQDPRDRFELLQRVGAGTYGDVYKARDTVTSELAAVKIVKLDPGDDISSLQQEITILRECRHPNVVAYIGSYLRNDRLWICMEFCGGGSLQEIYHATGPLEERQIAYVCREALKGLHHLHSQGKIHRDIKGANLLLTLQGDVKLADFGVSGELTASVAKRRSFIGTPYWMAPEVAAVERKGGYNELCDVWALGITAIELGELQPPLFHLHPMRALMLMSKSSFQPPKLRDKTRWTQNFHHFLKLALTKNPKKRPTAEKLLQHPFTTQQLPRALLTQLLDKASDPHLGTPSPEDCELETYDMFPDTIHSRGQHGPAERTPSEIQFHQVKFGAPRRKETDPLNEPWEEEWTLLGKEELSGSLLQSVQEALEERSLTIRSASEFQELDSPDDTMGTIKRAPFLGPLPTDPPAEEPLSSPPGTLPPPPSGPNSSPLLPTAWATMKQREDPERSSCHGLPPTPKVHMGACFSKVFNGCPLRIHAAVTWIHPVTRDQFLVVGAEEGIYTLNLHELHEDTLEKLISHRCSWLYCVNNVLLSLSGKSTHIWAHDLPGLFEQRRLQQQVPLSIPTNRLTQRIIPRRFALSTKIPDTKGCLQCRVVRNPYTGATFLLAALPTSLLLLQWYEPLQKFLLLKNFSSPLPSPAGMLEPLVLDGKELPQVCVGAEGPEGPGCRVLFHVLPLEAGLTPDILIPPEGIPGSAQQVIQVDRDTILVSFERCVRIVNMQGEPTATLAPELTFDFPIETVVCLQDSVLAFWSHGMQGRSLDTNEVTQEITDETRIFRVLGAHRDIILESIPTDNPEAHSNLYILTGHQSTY
The conditions noted are these: at 1 µM.

Experiment [6] has as its target G protein-coupled receptor kinase 6 (Homo sapiens) (UniProt P43250). The conditions noted are these: at 10 µM.
In experiment [7] the target is T2, Rhodopsin kinase GRK7 (Homo sapiens) (UniProt Q8WTQ7).
T2 sequence (whole entry): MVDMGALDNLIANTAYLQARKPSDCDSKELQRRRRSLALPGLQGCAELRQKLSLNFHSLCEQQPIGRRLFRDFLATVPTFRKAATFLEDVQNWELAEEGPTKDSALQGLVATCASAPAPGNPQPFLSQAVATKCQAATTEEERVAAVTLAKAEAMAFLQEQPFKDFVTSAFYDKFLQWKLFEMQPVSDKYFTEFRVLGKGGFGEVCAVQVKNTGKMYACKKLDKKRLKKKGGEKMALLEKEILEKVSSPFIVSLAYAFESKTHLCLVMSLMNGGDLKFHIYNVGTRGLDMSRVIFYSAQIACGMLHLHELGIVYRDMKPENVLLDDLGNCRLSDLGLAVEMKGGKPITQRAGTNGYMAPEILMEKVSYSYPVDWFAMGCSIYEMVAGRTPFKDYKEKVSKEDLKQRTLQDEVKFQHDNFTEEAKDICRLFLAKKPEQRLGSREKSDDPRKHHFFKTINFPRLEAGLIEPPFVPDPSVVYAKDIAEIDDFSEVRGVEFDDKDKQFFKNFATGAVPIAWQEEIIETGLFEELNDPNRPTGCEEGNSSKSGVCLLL
The conditions noted are these: at 10 µM.

In experiment [8] the target is Glycogen synthase kinase-3 alpha (Homo sapiens) (UniProt P49840). The following applies: at 10 µM.
Chain of Glycogen synthase kinase-3 alpha (Homo sapiens) (P49840 2-483 limits assumed): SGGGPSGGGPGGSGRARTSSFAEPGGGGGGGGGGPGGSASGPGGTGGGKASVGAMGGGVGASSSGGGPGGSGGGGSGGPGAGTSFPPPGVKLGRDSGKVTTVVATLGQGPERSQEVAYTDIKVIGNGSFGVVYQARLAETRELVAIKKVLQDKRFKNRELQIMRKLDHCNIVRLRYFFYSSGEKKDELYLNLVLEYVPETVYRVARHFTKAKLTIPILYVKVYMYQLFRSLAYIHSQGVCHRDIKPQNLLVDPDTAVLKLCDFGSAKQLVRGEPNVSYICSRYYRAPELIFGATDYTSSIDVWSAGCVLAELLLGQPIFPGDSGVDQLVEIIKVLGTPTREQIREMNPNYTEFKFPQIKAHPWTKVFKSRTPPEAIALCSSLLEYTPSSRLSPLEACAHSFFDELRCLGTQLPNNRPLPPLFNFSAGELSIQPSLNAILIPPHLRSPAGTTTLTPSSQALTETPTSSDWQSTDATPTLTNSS
The target in experiment [9] is Glycogen synthase kinase-3 beta (Homo sapiens) (UniProt P49841). The conditions noted are these: at 1 µM.
Chain of Glycogen synthase kinase-3 beta (Homo sapiens) (P49841 whole entry, looked up): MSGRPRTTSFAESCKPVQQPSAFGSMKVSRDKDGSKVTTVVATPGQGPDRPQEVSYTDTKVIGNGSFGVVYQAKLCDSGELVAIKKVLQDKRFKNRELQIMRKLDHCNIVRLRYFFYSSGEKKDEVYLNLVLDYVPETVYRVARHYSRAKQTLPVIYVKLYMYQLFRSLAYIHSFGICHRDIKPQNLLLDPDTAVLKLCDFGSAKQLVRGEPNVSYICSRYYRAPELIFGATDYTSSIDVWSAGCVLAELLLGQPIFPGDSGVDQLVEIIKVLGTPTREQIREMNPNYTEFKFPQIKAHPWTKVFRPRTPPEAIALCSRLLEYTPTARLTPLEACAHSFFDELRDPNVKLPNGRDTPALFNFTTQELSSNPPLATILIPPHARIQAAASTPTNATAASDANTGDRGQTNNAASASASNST
Experiment [10] deals with Homeodomain-interacting protein kinase 2 (Homo sapiens) (UniProt Q9H2X6). The following applies: at 1 µM.
Experiment [11] has the same target. The following applies: at 10 µM.
The target of experiment [12] is Homeodomain-interacting protein kinase 3 (Homo sapiens) (UniProt Q9H422). The conditions noted are these: at 1 µM.
Chain of Homeodomain-interacting protein kinase 3 (Homo sapiens) (Q9H422 whole entry, looked up): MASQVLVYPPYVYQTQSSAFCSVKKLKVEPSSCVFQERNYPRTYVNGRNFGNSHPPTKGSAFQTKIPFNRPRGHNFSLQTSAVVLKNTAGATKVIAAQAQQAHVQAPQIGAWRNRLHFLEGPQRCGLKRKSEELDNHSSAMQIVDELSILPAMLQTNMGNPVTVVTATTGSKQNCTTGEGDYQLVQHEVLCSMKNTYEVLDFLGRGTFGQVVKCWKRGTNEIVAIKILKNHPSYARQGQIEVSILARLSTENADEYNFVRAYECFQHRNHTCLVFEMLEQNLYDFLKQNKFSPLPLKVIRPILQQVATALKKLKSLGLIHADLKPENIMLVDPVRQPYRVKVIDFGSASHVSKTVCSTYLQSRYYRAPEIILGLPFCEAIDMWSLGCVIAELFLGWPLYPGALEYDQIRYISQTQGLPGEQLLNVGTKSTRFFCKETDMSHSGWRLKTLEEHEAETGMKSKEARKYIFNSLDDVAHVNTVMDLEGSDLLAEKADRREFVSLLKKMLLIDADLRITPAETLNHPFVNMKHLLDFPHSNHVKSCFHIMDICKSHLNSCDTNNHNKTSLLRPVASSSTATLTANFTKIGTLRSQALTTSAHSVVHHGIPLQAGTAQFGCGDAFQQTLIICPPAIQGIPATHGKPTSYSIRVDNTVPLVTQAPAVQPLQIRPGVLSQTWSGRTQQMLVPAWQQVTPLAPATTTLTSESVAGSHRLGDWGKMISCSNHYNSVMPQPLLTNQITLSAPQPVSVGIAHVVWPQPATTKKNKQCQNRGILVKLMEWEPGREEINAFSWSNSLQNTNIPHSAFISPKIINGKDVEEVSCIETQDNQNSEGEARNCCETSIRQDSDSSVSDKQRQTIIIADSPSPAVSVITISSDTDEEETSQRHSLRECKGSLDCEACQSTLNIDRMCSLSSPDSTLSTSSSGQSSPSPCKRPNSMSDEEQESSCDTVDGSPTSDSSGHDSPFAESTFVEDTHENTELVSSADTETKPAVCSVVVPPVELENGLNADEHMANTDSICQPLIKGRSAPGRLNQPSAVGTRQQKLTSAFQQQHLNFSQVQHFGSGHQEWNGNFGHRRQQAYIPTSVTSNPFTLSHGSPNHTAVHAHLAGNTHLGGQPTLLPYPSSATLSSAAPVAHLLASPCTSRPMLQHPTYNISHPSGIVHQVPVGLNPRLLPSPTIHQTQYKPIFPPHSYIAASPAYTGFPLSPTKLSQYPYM
The target in experiment [13] is T1, Mitogen-activated protein kinase kinase kinase kinase 2 (Homo sapiens). The conditions noted are these: at 10 µM.
The target in experiment [14] is G protein-coupled receptor kinase 5 (Homo sapiens) (UniProt P34947). The following applies: at 10 µM.
Chain of G protein-coupled receptor kinase 5 (Homo sapiens) (P34947 whole entry, looked up): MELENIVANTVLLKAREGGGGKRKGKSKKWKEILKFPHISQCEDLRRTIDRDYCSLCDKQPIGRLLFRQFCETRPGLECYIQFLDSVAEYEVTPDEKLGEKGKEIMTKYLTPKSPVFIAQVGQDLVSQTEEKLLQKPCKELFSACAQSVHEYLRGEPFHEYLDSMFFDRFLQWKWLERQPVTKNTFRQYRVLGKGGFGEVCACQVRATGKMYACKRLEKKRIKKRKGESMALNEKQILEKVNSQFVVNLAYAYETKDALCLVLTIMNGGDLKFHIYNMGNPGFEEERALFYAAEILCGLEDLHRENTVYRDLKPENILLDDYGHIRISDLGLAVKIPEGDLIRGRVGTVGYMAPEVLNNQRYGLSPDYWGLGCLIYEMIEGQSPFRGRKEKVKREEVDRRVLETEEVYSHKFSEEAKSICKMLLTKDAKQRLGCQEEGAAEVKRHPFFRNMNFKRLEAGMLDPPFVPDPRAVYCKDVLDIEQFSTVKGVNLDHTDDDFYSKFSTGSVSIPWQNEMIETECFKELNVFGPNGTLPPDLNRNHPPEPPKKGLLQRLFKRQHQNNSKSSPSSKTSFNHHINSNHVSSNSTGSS
For experiment [15], the target named is Homeodomain-interacting protein kinase 1 (Homo sapiens) (UniProt Q86Z02). The following applies: at 10 µM.
Chain of Homeodomain-interacting protein kinase 1 (Homo sapiens) (Q86Z02 whole entry, looked up): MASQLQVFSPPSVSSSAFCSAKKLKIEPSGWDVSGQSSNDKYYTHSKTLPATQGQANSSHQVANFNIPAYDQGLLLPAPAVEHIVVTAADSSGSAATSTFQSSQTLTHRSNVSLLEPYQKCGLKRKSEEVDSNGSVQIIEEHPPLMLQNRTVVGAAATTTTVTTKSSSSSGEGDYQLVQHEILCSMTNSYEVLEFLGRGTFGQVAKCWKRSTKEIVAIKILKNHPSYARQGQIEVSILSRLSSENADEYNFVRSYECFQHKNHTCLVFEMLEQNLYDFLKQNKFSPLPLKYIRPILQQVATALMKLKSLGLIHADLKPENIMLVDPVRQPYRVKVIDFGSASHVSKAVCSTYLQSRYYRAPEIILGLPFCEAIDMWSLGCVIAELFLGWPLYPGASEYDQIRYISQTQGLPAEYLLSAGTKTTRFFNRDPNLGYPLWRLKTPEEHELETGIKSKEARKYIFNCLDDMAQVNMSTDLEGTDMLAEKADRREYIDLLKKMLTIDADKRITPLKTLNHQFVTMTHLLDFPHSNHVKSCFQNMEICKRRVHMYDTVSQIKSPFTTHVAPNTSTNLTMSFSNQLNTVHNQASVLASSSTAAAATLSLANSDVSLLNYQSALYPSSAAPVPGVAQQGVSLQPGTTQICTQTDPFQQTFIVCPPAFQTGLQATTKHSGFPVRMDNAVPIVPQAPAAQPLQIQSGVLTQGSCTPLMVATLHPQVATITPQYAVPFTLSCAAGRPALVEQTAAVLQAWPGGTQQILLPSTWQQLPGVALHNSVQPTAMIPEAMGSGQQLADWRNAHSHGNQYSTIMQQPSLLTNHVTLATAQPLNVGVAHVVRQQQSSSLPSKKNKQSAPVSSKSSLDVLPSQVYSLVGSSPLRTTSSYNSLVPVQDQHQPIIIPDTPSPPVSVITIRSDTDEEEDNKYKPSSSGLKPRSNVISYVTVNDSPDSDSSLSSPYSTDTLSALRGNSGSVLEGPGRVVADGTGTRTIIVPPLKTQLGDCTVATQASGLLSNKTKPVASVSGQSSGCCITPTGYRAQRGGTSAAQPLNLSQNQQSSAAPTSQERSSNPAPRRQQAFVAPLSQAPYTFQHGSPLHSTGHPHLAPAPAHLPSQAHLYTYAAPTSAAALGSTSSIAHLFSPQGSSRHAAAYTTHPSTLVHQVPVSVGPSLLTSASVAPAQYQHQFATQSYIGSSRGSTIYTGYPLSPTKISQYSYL
Experiment [16] addresses Macrophage colony-stimulating factor 1 receptor (Homo sapiens) (UniProt P07333). The following applies: at 1 µM.
For experiment [17], the target named is T2, Rhodopsin kinase GRK7 (Homo sapiens). The following applies: at 1 µM.
Experiment [18] deals with Homeodomain-interacting protein kinase 1 (Homo sapiens) (UniProt Q86Z02). The following applies: at 1 µM.
The target in experiment [19] is Glycogen synthase kinase-3 beta (Homo sapiens) (UniProt P49841). The conditions noted are these: at 10 µM.
In experiment [20] the target is Glycogen synthase kinase-3 alpha (Homo sapiens) (UniProt P49840). The following applies: at 1 µM.

Chain of G protein-coupled receptor kinase 6 (Homo sapiens) (P43250 whole entry, looked up): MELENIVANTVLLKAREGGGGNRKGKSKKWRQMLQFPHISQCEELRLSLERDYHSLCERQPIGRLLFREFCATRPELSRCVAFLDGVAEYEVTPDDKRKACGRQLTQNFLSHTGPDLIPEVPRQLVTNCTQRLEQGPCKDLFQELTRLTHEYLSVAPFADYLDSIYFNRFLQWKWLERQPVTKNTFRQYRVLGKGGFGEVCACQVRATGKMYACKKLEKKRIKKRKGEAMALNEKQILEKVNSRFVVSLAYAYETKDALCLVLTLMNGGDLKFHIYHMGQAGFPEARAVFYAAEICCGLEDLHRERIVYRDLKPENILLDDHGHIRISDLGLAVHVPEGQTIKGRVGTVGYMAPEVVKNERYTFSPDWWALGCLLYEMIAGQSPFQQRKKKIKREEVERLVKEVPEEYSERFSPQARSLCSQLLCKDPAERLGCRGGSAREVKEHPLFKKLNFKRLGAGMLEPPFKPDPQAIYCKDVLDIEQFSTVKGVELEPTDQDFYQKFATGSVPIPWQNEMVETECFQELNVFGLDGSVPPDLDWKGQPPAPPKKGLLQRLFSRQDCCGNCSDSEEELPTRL

Take `Nc1ncnc2c1cnn2-c1ccccc1`: the residual activity in [1] is 82%; in experiment [2], 67%; in experiment [3], 79%; in [4], 58%; in experiment [5], 100%; in [6] it was 93%. In addition, the residual activity in experiment [7] amounted to 94%; in [8], 140%; in experiment [9] it was 84%; in experiment [10], 101%; in experiment [11], 95%; in experiment [12] it was 99%.
Take `CSc1nc(-c2ccc(F)cc2)c(-c2ccnc(NC(C)c3ccccc3)c2)[nH]1` (stereo not drawn): the residual activity in [1] was found to be 64%; in experiment [2] it was 41%; in [3], 87%; in experiment [4] it was 69%; in experiment [5] it was 75%; in experiment [13], 56%. Also, the residual activity in [14] was 91%; in experiment [8], 96%; in [15], 97%; in experiment [11] it was 86%.
`COc1ccc(Cl)cc1NC(=O)Nc1cc(C)nc2ccccc12`: the residual activity in experiment [1] came out at 93%; in [16] it was 89%; in experiment [2], 73%; in [5], 93%; in [13] it was 77%; in experiment [6] it was 92%. Moreover, the residual activity in experiment [17] worked out at 99%; in experiment [7], 88%; in [18] it was 97%; in experiment [10], 98%; in experiment [11] it was 87%; in experiment [12], 99%.
Turning to `CCN1/C(=C/C(C)=O)Sc2ccc(OC)cc21`, the residual activity is 65% in [1]; 81% in experiment [16]; 66% in experiment [2]; 80% in experiment [3]; 74% in [5]; 55% in [13]. In addition, the residual activity in experiment [6] is 79%; in experiment [8], 34%; in experiment [19], 63%; in experiment [12], 82%.
On to `CC(C)(C)c1nc2c3ccc(F)cc3c3c(=O)[nH]ccc3c2[nH]1`, for which the residual activity in [1] was 16%; in [16], 54%; in experiment [2], 18%; in experiment [5] it was 19%; in [13] it was 11%; in [14], 66%. Also, the residual activity in experiment [6] is 68%; in experiment [15], 98%; in [10], 65%; in experiment [11], 21%; in experiment [12] it was 79%.
Turning to `O=C1Nc2ccccc2/C1=C\c1c(Cl)[nH]c2ccccc12`, the residual activity turned out to be 8% in experiment [1]; 79% in [16]; 27% in experiment [2]; 81% in [3]; 59% in experiment [4]; 69% in [13]. Besides, the residual activity in experiment [17] came out at 99%; in experiment [7], 87%; in experiment [9], 141%; in experiment [19], 80%.
In the case of `CN([C@@H](Cc1ccc(OS(=O)(=O)c2cccc3cnccc23)cc1)C(=O)N1CCN(c2ccccc2)CC1)S(=O)(=O)c1cccc2cnccc12`, the residual activity in experiment [7] stood at 85%.
Regarding `NC(=O)c1ccc(-c2nc(-c3ccc4c(c3)OCCO4)c(-c3ccccn3)[nH]2)cc1`, the residual activity in [1] was determined as 46%; in experiment [16], 74%; in experiment [2] it was 64%; in experiment [3], 81%; in [4], 83%; in experiment [13], 94%. The residual activity in experiment [6] came out at 88%; in [9], 117%; in [19], 98%.
On to `O=C(Nc1ccc(Cl)cc1)c1ccccc1NCc1ccncc1`, for which the residual activity in [1] came to 0%; in experiment [16] it was 1%; in experiment [2] it was 0%; in experiment [3] it was 102%; in experiment [4], 70%; in experiment [13], 58%. The residual activity in [20] worked out at 118%; in experiment [8], 130%.
Take `CC(C)[C@H](CO)Nc1nc(Nc2cc(N)cc(Cl)c2)c2ncn(C(C)C)c2n1`: the residual activity in [1] amounted to 3%; in experiment [16], 55%; in experiment [2], 21%; in experiment [3], 9%; in experiment [4] it was 0%; in experiment [14], 44%. Further, the residual activity is 40% in experiment [6]; 58% in experiment [17]; 10% in [7]; 80% in experiment [20]; 28% in [8]; 60% in experiment [15]. Moreover, the residual activity was determined as 86% in experiment [10] and 32% in [11].
Turning to `COc1ccc(CNC(=O)Nc2ncc([N+](=O)[O-])s2)cc1`, the residual activity was 17% in experiment [1]; 77% in [16]; 58% in experiment [2]; 105% in [3]; 28% in experiment [9]; 14% in experiment [19].
